Test systems include HCT-15 colon; HT29 colon; SNB-75 CNS; SNB-19 CNS; U251 CNS; PC-3 prostate; SK-MEL-5 melanoma; UACC-62 melanoma; LOX IMVI melanoma; SK-MEL-28 melanoma; SK-MEL-2 melanoma; EKVX NSCLC; SN12C renal; UO-31 renal; TK-10 renal; ACHN renal; A498 renal; CCRF-CEM leukemia; MOLT-4 leukemia; SR leukemia.
What all share (test): NCI-60 one-dose screen, 48 h (100 = growth as untreated, 0 = no growth, -100 = all killed)
Holding throughout (conditions): 10 µM unless noted

The text below walks through data of PubChem BioAssay (NCI).

Structures are written as SMILES. About 83,000 compounds went through this panel and 20% of them were active in at least one assay; those are over-represented in the sample as a whole.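 Each cell line was grown in a 96-well plate and treated with one concentration of compound for 48 hours. Values below 10 were considered active.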 A number with no mark means an inactive call. Calls of active or inactive are those of the source.

With `Cc1ccc(SC2c3ccc(C)cc3Oc3nc(N)c(C#N)c(N)c32)cc1` (stereo not given), the growth with HCT-15 colon is 30.7%; in the test with HT29 colon, 103%; in the test on SNB-75 CNS it was 73.2%; in the test on SNB-19 CNS it was 109%; in the test on U251 CNS, 85.1%; in the test with PC-3 prostate, 80.6%. Besides, the growth was 63.8% with SK-MEL-5 melanoma; 103% in the test with UACC-62 melanoma; 37.7% in the test with LOX IMVI melanoma; 87.7% in the test on SK-MEL-28 melanoma; 65.3% in the test on SK-MEL-2 melanoma; 59.8% in the test with EKVX NSCLC. Further, the growth in the test on SN12C renal was 79.9%; with UO-31 renal it was 48.5%; with TK-10 renal it was 69.3%; in the test on ACHN renal, 68.1%; in the test on A498 renal it was 106%; in the test with CCRF-CEM leukemia, 7.82% (active). The growth in the test with MOLT-4 leukemia was 7.29% (active); with SR leukemia, -11.8% (active).
Turning to `COc1cc(-c2csc(NC(=O)Nc3ccc(Cl)cc3)n2)cc(OC)c1OC`, the growth in the test on HCT-15 colon is 20.1%; in the test on HT29 colon, 36.1%; in the test on SNB-75 CNS it was 36.5%; in the test on SNB-19 CNS it was 24.3%; in the test with U251 CNS it was 25.4%; with PC-3 prostate, 3.63% (active). Besides, the growth in the test on SK-MEL-5 melanoma was -37.8% (active); with UACC-62 melanoma, -7.54% (active); in the test with LOX IMVI melanoma, 24.7%; in the test on SK-MEL-28 melanoma it was 41.1%; in the test with SK-MEL-2 melanoma it was 29.3%; in the test with EKVX NSCLC it was 26%. In addition, the growth in the test on SN12C renal was 27.5%; in the test with UO-31 renal, 16.9%; in the test on TK-10 renal it was 26.6%; in the test on ACHN renal, 18.3%; in the test with A498 renal, 21.7%; with CCRF-CEM leukemia, 6.31% (active). In addition, the growth in the test on MOLT-4 leukemia is -17% (active); in the test on SR leukemia it was 33.7%.
Take `CCOCCc1c(O)nc(SC)[nH]c1=O`: the growth is 98.2% in the test with HCT-15 colon; 101% in the test on HT29 colon; 78.7% with SNB-75 CNS; 95.9% in the test on SNB-19 CNS; 103% in the test on U251 CNS; 91.1% with PC-3 prostate. Also, the growth with SK-MEL-5 melanoma was 103%; in the test with UACC-62 melanoma it was 98.1%; with LOX IMVI melanoma, 105%; with SK-MEL-28 melanoma, 99.2%; in the test with SK-MEL-2 melanoma it was -28.8% (active); with EKVX NSCLC, 121%. Besides, the growth is 92.6% in the test on SN12C renal; 83.9% in the test on UO-31 renal; 122% in the test with TK-10 renal; 108% with ACHN renal; 85.7% with A498 renal; 113% in the test with CCRF-CEM leukemia. Moreover, the growth was 116% in the test with MOLT-4 leukemia and 112% with SR leukemia.
For `CC1CCCN(CCCCCOc2ccc3oc4ccccc4c(=O)c3c2)C1` (stereo not given), the growth is 26.4% in the test on HCT-15 colon; 8.93% (active) in the test on HT29 colon; 75.8% in the test on SNB-75 CNS; 83.6% in the test on SNB-19 CNS; 62.7% with U251 CNS; 73.7% in the test with PC-3 prostate. For the same compound, the growth with SK-MEL-5 melanoma was -59.2% (active); in the test on UACC-62 melanoma, -26.5% (active); in the test with LOX IMVI melanoma it was 33.2%; in the test with SK-MEL-28 melanoma it was 45%; with SK-MEL-2 melanoma, 82.3%; in the test with EKVX NSCLC it was 84%. In addition, the growth was 64.3% with SN12C renal; 61.2% in the test on UO-31 renal; 82.3% with TK-10 renal; 98.9% in the test with ACHN renal; 75.9% in the test with A498 renal; 70.9% with CCRF-CEM leukemia. Moreover, the values for the growth with MOLT-4 leukemia and with SR leukemia were 49% and 36.4%, respectively.
As to `CC(=O)OCC1SC(OC(C)=O)C(NC(=O)/C=C/CCl)C(OC(C)=O)C1OC(C)=O` (stereo not given), the growth in the test on HCT-15 colon is 100%; in the test on HT29 colon it was 102%; with SNB-75 CNS, 93.8%; with SNB-19 CNS, 111%; with U251 CNS, 90.6%; with PC-3 prostate, 86.8%. In addition, the growth in the test on SK-MEL-5 melanoma is 87.7%; in the test on UACC-62 melanoma, 98%; in the test with LOX IMVI melanoma it was 93.4%; with SK-MEL-28 melanoma, 112%; in the test on SK-MEL-2 melanoma, 79.9%; in the test with EKVX NSCLC it was 102%. In addition, the growth in the test on SN12C renal was 89.4%; in the test with UO-31 renal, 102%; with TK-10 renal, 93.8%; in the test on ACHN renal, 92.1%; with A498 renal, 96.3%; in the test with CCRF-CEM leukemia, 83.7%. Further, the growth is 88.1% in the test with MOLT-4 leukemia and 86.2% in the test with SR leukemia.
For `Cc1cccc(C)c1Nc1nnc(-c2ccc(F)cc2)o1`, the growth was 110% with HCT-15 colon; 111% with HT29 colon; 80.2% in the test with SNB-75 CNS; 104% with SNB-19 CNS; 104% in the test on U251 CNS; 98.6% in the test with PC-3 prostate. In addition, the growth in the test on SK-MEL-5 melanoma was 98.9%; in the test on UACC-62 melanoma, 103%; in the test on LOX IMVI melanoma, 95.1%; in the test on SK-MEL-28 melanoma it was 100%; in the test on SK-MEL-2 melanoma, 105%; with EKVX NSCLC, 104%. Besides, the growth in the test with SN12C renal is 105%; with UO-31 renal, 88.8%; in the test with TK-10 renal it was 105%; in the test on ACHN renal, 100%; in the test on A498 renal, 103%; in the test with CCRF-CEM leukemia it was 100%. Also, the growth with MOLT-4 leukemia is 110%; in the test on SR leukemia, 119%.
`O=C(Nc1nc(-c2ccccc2)cs1)c1cc(-c2ccc(Br)cc2)nc2ccccc12`: the growth in the test on HCT-15 colon is 33%; in the test with HT29 colon, 39.8%; in the test on SNB-75 CNS it was 85.1%; in the test with SNB-19 CNS, 79.2%; in the test with U251 CNS it was 42%; with PC-3 prostate it was 28.9%. Besides, the growth with SK-MEL-5 melanoma is 54.8%; with UACC-62 melanoma, 50.5%; in the test with LOX IMVI melanoma, 42.7%; in the test on SK-MEL-28 melanoma, 68.3%; with SK-MEL-2 melanoma, 67%; in the test on EKVX NSCLC, 41.2%. In addition, the growth is 54.9% in the test with SN12C renal; 17.2% in the test on UO-31 renal; 63.2% in the test with TK-10 renal; 55.4% in the test on ACHN renal; -55.9% (active) in the test with A498 renal; 20.9% in the test with CCRF-CEM leukemia. For the same compound, the growth was 24% in the test with MOLT-4 leukemia and 19.5% in the test on SR leukemia.
Consider `CCN1CCC[C@H]1c1cc(O)c2c(c1OC)C[C@H]1C[C@H]3[C@H](N)C(=O)C(C(N)=O)=C(O)[C@@]3(O)C(=O)C1=C2O`, for which the growth is 1.67% (active) with HCT-15 colon; -4.51% (active) in the test with HT29 colon; -4.69% (active) with SNB-75 CNS; -0.511% (active) in the test with SNB-19 CNS; -8.89% (active) in the test on U251 CNS; 3.27% (active) in the test with PC-3 prostate. For the same compound, the growth in the test with SK-MEL-5 melanoma was -46% (active); in the test with UACC-62 melanoma, -19% (active); with LOX IMVI melanoma it was -45.2% (active); in the test on SK-MEL-28 melanoma, -10.6% (active); in the test on SK-MEL-2 melanoma, -43.9% (active); with EKVX NSCLC, -8.34% (active). Besides, the growth was -3.68% (active) with SN12C renal; -5.6% (active) with UO-31 renal; -8.12% (active) with TK-10 renal; -2.88% (active) in the test with ACHN renal; -14.7% (active) in the test on A498 renal; 1.43% (active) with CCRF-CEM leukemia. In addition, the growth is -16.8% (active) in the test on MOLT-4 leukemia and -18.8% (active) in the test on SR leukemia.
